# High-throughput results (PubChem)
# Ba CapD inh: blocks the Bacillus anthracis CapD enzyme; purified CapD enzyme, fluorescence intensity read-out; active compounds read low; z-score (no concentration beside the values); 0.23% of 140,000 active; AID 492967; in the data active = z-score mostly below about -2.9, no sharp cut-off; inactive = mostly above about -1.9
# The depositor's hits bear a star; i = inactive; ! = repeats disagree. Shown is part of a subset that was picked to be rich in hits.
SMILES,Ba CapD inh
CCOc1cc(/C=C2\SC(N)=NC2=O)ccc1OC(=O)c1ccc(C)cc1,0.11
Cc1ccsc1C(=O)OCC(=O)N(C)c1ccccc1,-0.66
O=C1NC(=O)C2C1Sc1[nH]c(=O)sc1C2c1ccco1 (stereo not drawn),-4.1*
Nc1ccc(Cl)cc1C(=O)N1CCN(c2ccc([N+](=O)[O-])cn2)CC1,0.28
CN1C2CCC1CC(NC(=O)CCN1CCCCCC1)C2 (stereo not drawn),-0.12
CSC(SC)=C(C#N)C(=O)c1cccc(C)c1,-1.5
O=C(O)c1cc(Nc2ccccc2C(=O)O)nc(Nc2ccccc2C(=O)O)n1,-5.1*
O=C(CSc1nn2c(=O)cnnc2s1)N1CCc2ccccc21,-1.7
Cn1cncc1S(=O)(=O)/C(C#N)=N/Nc1ccc(OC(F)(F)F)cc1,-2.7
CO/N=C/C(=N\Nc1ccc(OC)cc1)C(=O)c1ccc(Cl)c(Cl)c1,-0.23
Cc1cc(C)cc(OC(F)(F)C(=O)Nc2ccc(OC(F)(F)F)cc2)c1,0.47
COc1ccc(/C=C2/CC(C(C)(C)C)C/C(=C\c3ccc(OC)cc3OC)C2=O)c(OC)c1 (stereo not drawn),0.63
COc1ccc(N/N=C(/C#N)S(=O)(=O)c2nsc(C)c2C#N)cc1,-5.8*
CCOC(=O)C1=C(C)N(N(C)c2ncc(C(F)(F)F)cc2Cl)C(=O)CC1,-0.095
CCOc1ccc(-n2c(=S)sc3c(=O)[nH]c(SCc4cc(=O)n5cc(Cl)ccc5n4)nc32)cc1,0.58
O=C(NC1CCCC1)c1cc(-c2ccc(O)cc2)on1,-1.1
Cc1ccccc1-n1nc2c(c1NC(=O)c1ccc(S(=O)(=O)N3CCCC3)cc1)CS(=O)(=O)C2,-0.92
CC(=O)Nc1ccc2nc(C)sc2c1,-5.7*
Cc1ccccc1C(=O)Nc1c(C(=O)N2CCOCC2)oc2ccccc12,-1.4
Nc1ccc(-c2nnc(-c3ccco3)o2)cc1,77
O=c1oc(-c2ccco2)ns1,-8.5*
O=C(NCCc1ccccc1)c1c[nH]c2ccc(S(=O)(=O)N3CCOCC3)cc2c1=O,0.39
CN(C)/C=C/C=C1\CCCC1=O,-9*
CN(C)/C=C/C(=O)c1ccco1,-4.4*
N#CC1=C(N)SC(c2cccs2)C(C#N)=C1N (stereo not drawn),-5.1*
SMILES,Ba CapD inh
O=C(NCCNc1ccccc1)OCCCCCc1ccccc1,0.11
O=C(O)CCCc1ccc2c(c1)OCO2,-0.58
COc1ccc(C2c3sc(=O)[nH]c3SC3C(=O)N(c4ccccc4)C(=O)C32)cc1 (stereo not drawn),1
O=c1[nH]c(-c2ccc(F)cc2)nc2c1sc(=S)n2-c1ccccc1,-0.26
CN1/C(=C/C(=O)c2ccco2)Sc2ccccc21,-2
Cc1ccc(/C=C2\N=C(c3ccc(C4=N/C(=C\c5ccc(C)o5)C(=O)O4)cc3)OC2=O)o1,-0.43
O=C(c1ccc(Cl)cc1)N1CCCc2ccccc21,-0.33
CCCNC(=O)c1cc(-c2ccco2)on1,-4.7*
Cn1c(=O)c2c(nc3n(Cc4ccccn4)c(-c4ccc(Br)cc4)cn23)n(C)c1=O,-0.16
C=CCOc1ccc(CN2CCN(C(=O)CNC(=O)c3cccnc3)CC2)cc1,0.63
O=C(COc1ccccc1)N(c1nccs1)C1CCCCC1,0.41
Fc1cccc(Cl)c1CSCc1c(F)cccc1Cl,0.22
Cc1ccsc1/C=C1\Sc2ccccc2C1=O,-1.2
COC(=O)C1C(=O)C2=C(CC1C)Nc1ccccc1NC2c1c[nH]c2ccccc12 (stereo not drawn),-2.5
N#C/C(=C\C=C\c1ccco1)c1nc(-c2ccccc2)cs1,-4.3*
CC1C/C(=C\C=C\N(C)C)C(=O)/C(=C/C=C/N(C)C)C1 (stereo not drawn),-2.5
N#C/C(=C\Nc1ccc(C(N)=O)cc1)c1nc(-c2ccccc2)cs1,-0.45
O=C(O)C1SCCN1C(=O)c1ccc(Cl)cc1 (stereo not drawn),0.075
Oc1ccc(OCc2ccccc2)c(F)c1,0.43
Cc1cccc(CCOC(=O)NCCOc2ccccc2)c1,0.38
COc1ccc(C2C(C(=O)/C=C/c3ccccc3)=C(O)C(=O)N2CCO)cc1 (stereo not drawn),-3.9*
Cc1nc2ccc(NC(=O)c3cccc(Br)c3)cc2s1,-0.085
CN(C)/C=C/C=C1C(=O)CCCC1=O,-0.57
COc1ccc(C(=O)COC(=O)c2ccc(N3C(=O)C4C5C=CC(C5)C4C3=O)cc2)cc1 (stereo not drawn),-0.67
NC(=O)c1cccc2c1-c1ccccc1/C2=N/O,0.015
SMILES,Ba CapD inh
C=CCN1C(=O)NC(=O)/C(=C/C=C/c2ccccc2)C1=O,-0.42
COc1cccc(/C=C2/CC(C(C)(C)C)C/C(=C\c3cccc(OC)c3OC)C2=O)c1OC (stereo not drawn),-9.2*
CC1CC(C)CN(C(=O)c2cccs2)C1 (stereo not drawn),0.025
CSC1=NC(=Nc2cccc(C)c2)C2(CCCCC2)N1c1ccc(I)cc1,-0.22
O=C(c1cccs1)N1CCSC1=S,-4.8*
CC1Cc2ccccc2N1C(=O)c1cc2ccccc2oc1=O (stereo not drawn),0.045
Nc1cc2c(cc1C(O)(C(F)(F)F)C(F)(F)F)OCCO2,0.7
CSC(SC)=C(C#N)C(=O)c1ccccc1Cl,-4.7*
O=C(c1cccs1)N1CCCCC1,0.45
CC1=NNC(=O)C1Cc1ccccc1 (stereo not drawn),-0.42
O=C(CCSc1ccc(Cl)cc1)NCc1ccncc1,0.24
O=C(CCSc1ccccc1)NCc1cccnc1,-0.22
CN(C)/C=C/C(=O)c1cc(-c2ccccc2)no1,-3.7
O=C(NC1CCCCC1)c1cc(-c2ccco2)on1,-4*
CC(C)(C)c1cc(C(C)(C)C)n(-c2ccc(N=Cc3ccccc3O)cc2)n1,0.27
COC(=O)c1cccc(Oc2nc(Nc3ccccc3F)nc(N3CCC4C=CC=CC4C3)n2)c1 (stereo not drawn),-0.2
COc1ccc(CNS(=O)(=O)c2cccc3nonc23)c(OC)c1,-0.99
COc1ccccc1/C=C1/SC(=S)NC1=O,-0.59
CCOc1ccc(CC(=O)NCc2cn(C)nc2C)cc1OCC,0.64
CCc1ccc(N2C(=O)/C(=C/c3cccn3C(C)(C)C)C(=O)NC2=S)cc1,8.6
N#CCn1nc2ccccc2n1,-0.12
COc1cc2[nH]c(=S)n(C3CC3)c(=O)c2cc1OC,0.08
O=C1c2ccccc2-c2onc3c(Br)cc(N4CCCCC4)c1c23,0.52
CCCN(CCC)C(=O)CCn1c(=O)oc2ccccc21,-0.3
COc1ccc(NC(=O)c2sc3nc(C)nc(N4CCN(C)CC4)c3c2C)cc1Cl,-0.61
SMILES,Ba CapD inh
O=C(O)CC(C(=O)O)N1C(=O)/C(=C/c2ccc(Cl)cc2)SC1=S (stereo not drawn),-1
COc1ccc(NC(=O)CSc2nc3n[nH]c(C)c3c(=N)n2-c2ccc(Br)cc2)c(OC)c1,-0.75
CCN(CC)Cc1cc(NC(=O)OCCc2ccc(Br)cc2)ccc1O,-1
CSC(SC)=C(C#N)C(=O)c1cccc(C(F)(F)F)c1,-1.4
CCOCCOC(=O)C1=C(C)NC2=C(C(=O)CC(c3ccccc3)C2)C1c1ccc(N(CC)CC)cc1 (stereo not drawn),0.04
Cc1ccc(CSc2nc(-c3ccccc3)c(-c3ccccc3)[nH]2)cc1,18
COC(=O)c1ccccc1NC(=O)c1cc(-c2ccccc2O)on1,-0.16
O=C1NC(=S)NC(=O)C1=C/C=C/c1ccco1,-11*
O=C(O)c1ccc(Nc2nccc(Nc3ccccc3C(=O)O)n2)cc1,13
